Experimental data from PubChem BioAssay (NCATS).
Inconclusive results are not listed. Activity calls are given as the source filed them. The call rests on the fitted dose curve; in most records, active means well fitted curve in the direction sought with a large enough effect; inconclusive means small, poorly fitted or top-dose-only effect, or another doubt; inactive means no such curve, though single readings can be large; an effect the other way counts as inactive or inconclusive.

How the values were obtained:
CRL-7250 = normal cell line; assay: Cytotoxic Profiling of Annotated Libraries Using Quantitative High-Throughput Screening (AID 1296008); conditions: Five cell lines viability, CellTiter-Glo ATP luminescence, 48-72 h; max response: active compounds read low; further: nearly all actives have a fitted effect of over 60% in size; on max response: on the % scale 0 is the no-effect control and ±100 the full control effect
Summary of the method: (§1)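 Cytotoxicity was measured as CellTiter-Glo ATP luminescence, read after 10 min at room temperature. Compound treatment of the cells lasted 48 or 72 hr at 37 degrees Celsius in a qHTS format.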

HEK293 = assay: as above; conditions: Five cell lines viability, CellTiter-Glo ATP luminescence, 48-72 h; max response: active compounds read low
Summary of the method: as §1

HaCat [1] = assay: as above; conditions: Five cell lines viability, CellTiter-Glo ATP luminescence, 48-72 h; max response: active compounds read low
Summary of the method: as §1

KB-3-1 = assay: as above; conditions: Five cell lines viability, CellTiter-Glo ATP luminescence, 48-72 h; max response: active compounds read low
Summary of the method: as §1

NIH3T3 [2] = assay: as above; conditions: Five cell lines viability, CellTiter-Glo ATP luminescence, 48-72 h; max response: active compounds read low
Summary of the method: as §1

MCC-13 = assay: qHTS assay to identify novel small-molecules to repurpose for Merkel cell carcinoma treatment (AID 1296009); conditions: MCC and control cell lines, CellTiter-Glo viability, 72 h; series mostly up to 46 µM; further: nearly all actives have a fitted effect of over 60% in size
Summary of the method: (§2)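 Cell viability measured by CellTiter-Glo following 72 hr compound treatment at 37 degree celsius, with NPC and MIPE libraries tested in 8- and 11-point concentration series.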

MCC-26 = assay: as above; conditions: MCC and control cell lines, CellTiter-Glo viability, 72 h; series mostly up to 46 µM
Summary of the method: as §2

MKL-1 = assay: as above; conditions: MCC and control cell lines, CellTiter-Glo viability, 72 h; series mostly up to 46 µM
Summary of the method: as §2

MKL-2 = assay: as above; conditions: MCC and control cell lines, CellTiter-Glo viability, 72 h; series mostly up to 46 µM
Summary of the method: as §2

UISO = assay: as above; conditions: MCC and control cell lines, CellTiter-Glo viability, 72 h; series mostly up to 46 µM
Summary of the method: as §2

WaGa = assay: as above; conditions: MCC and control cell lines, CellTiter-Glo viability, 72 h; series mostly up to 46 µM
Summary of the method: as §2

C33A = assay: Primary qHTS to identify gynecologic anti-cancer compounds using libraries of approved drugs and bioactive compounds (AID 1345084); conditions: Gynecologic cancer cell panel viability, ATPlite luminescence, 48 h; series mostly up to 57.5 µM; further: on the % scale 0 is the no-effect control and ±100 the full control effect; nearly all actives have a fitted effect of over 55% in size
Summary of the method: (§3)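 Cells, 1,000 per well, were allowed to settle for 16 h at 37 C before compound addition. Five concentrations were tested for 48 h, and viability was read by ATPlite luminescence after 15 min at room temperature.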

CAOV3 = assay: as above; conditions: Gynecologic cancer cell panel viability, ATPlite luminescence, 48 h; series mostly up to 57.5 µM
Summary of the method: as §3

CASKI = assay: as above; conditions: Gynecologic cancer cell panel viability, ATPlite luminescence, 48 h; series mostly up to 57.5 µM
Summary of the method: as §3

Es-2 = assay: as above; conditions: Gynecologic cancer cell panel viability, ATPlite luminescence, 48 h; series mostly up to 57.5 µM
Summary of the method: as §3

HeLa = assay: as above; conditions: Gynecologic cancer cell panel viability, ATPlite luminescence, 48 h; series mostly up to 57.5 µM
Summary of the method: as §3

W2 = assay: qHTS profiling for inhibitors of Plasmodium falciparum proliferation (AID 504749);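 further: 0% = DMSO vehicle and full inhibition = artemisinin control; nearly all actives have a fitted effect of over 60% in size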; conditions: P. falciparum in erythrocytes, SYBR Green DNA, 72 h; series mostly up to 28.7 µM
Summary of the method: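 In a 72 h erythrocytic culture (37 C, humidified, 5% CO2) at 2.5% hematocrit and 0.3% starting parasitemia, compounds were tested; SYBR Green I in detergent lysis buffer stained parasite DNA overnight.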

HACAT [3] = assay: qHTS assay to identify novel small-molecules to repurpose for Merkel cell carcinoma treatment (AID 1296009); conditions: MCC and control cell lines, CellTiter-Glo viability, 72 h; at 44.8 µM (top of the series) unless noted; further: nearly all actives have a fitted effect of over 60% in size
Summary of the method: as §2

NIH3T3 [4] = assay: as above; conditions: MCC and control cell lines, CellTiter-Glo viability, 72 h; at 44.8 µM (top of the series)
Summary of the method: as §2

NS(=O)(=O)c1cc2c(cc1Cl)NC(CC1CCCC1)NS2(=O)=O (centres undefined)
inactive: max response (CRL-7250) -2.46% | max response (HEK293) -7.58% | max response (HaCat [1]) -5.14% | max response (KB-3-1) 7.67% | max response (NIH3T3 [2]) 2.98% | Potency (MCC-13) | Potency (MCC-26) | Potency (MKL-1) | Potency (MKL-2) | Potency (UISO) | Potency (WaGa) | Potency (C33A) | Potency (CAOV3) | Potency (CASKI) | Potency (Es-2) | Potency (HeLa)

CCC(CC)(CC(=O)Nc1cccc(/C=C/c2nc(C3CCC3)cs2)c1)C(=O)O
inactive: Potency (W2) | max response (CRL-7250) 2.29% | max response (HEK293) -8.39% | outcome (HaCat [1]) | max response (KB-3-1) -22.9% | max response (NIH3T3 [2]) 2.57% | outcome (HACAT [3]) | Potency (MCC-13) | Potency (MCC-26) | Potency (MKL-1) | Potency (UISO) | Potency (C33A) | Potency (CASKI)

COc1ccc(C(=O)c2ccccc2O)c(O)c1
inactive: outcome (CRL-7250) | max response (HEK293) -10.9% | max response (HaCat [1]) 4.59% | max response (KB-3-1) -2.05% | max response (NIH3T3 [2]) 1.03% | Potency (MCC-13) | Potency (MCC-26) | Potency (MKL-1) | Potency (MKL-2) | Potency (UISO) | Potency (WaGa) | Potency (C33A) | Potency (CAOV3) | Potency (CASKI) | Potency (Es-2) | Potency (HeLa)

CC(CNC1CCCCC1)OC(=O)c1ccccc1 (centres undefined)
inactive: max response (CRL-7250) -16.2% | max response (HEK293) -47.9% | max response (HaCat [1]) -18.5% | max response (KB-3-1) 3.78% | max response (NIH3T3 [2]) 0.669% | Potency (MCC-13) | Potency (MCC-26) | Potency (MKL-1) | Potency (MKL-2) | Potency (UISO) | Potency (WaGa) | Potency (C33A) | Potency (CAOV3) | Potency (CASKI) | Potency (Es-2) | Potency (HeLa)

CC(=C(CCOC(=O)C(C)C)SSC(CCOC(=O)C(C)C)=C(C)N(C=O)Cc1cnc(C)nc1N)N(C=O)Cc1cnc(C)nc1N
inactive: max response (CRL-7250) 0.406% | max response (HEK293) -4.89% | outcome (HaCat [1]) | max response (KB-3-1) 1.98% | outcome (NIH3T3 [2]) | outcome (HACAT [3]) | Potency (MCC-13) | Potency (MCC-26) | Potency (MKL-1) | outcome (NIH3T3 [4]) | Potency (UISO) | Potency (WaGa) | Potency (C33A) | Potency (CASKI) | Potency (Es-2) | Potency (HeLa)

N[C@H](C(=O)O)[C@@H](O)c1ccc(O)c(O)c1
inactive: outcome (CRL-7250) | max response (HEK293) -0.734% | max response (HaCat [1]) 1.85% | max response (KB-3-1) -1.88% | max response (NIH3T3 [2]) 0.856% | Potency (MCC-13) | Potency (MCC-26) | Potency (MKL-1) | Potency (MKL-2) | Potency (UISO) | Potency (WaGa) | Potency (C33A) | Potency (CAOV3) | Potency (CASKI) | Potency (Es-2) | Potency (HeLa)

COC(=O)C(c1ccccc1Cl)N1CCc2sccc2C1 (centres undefined)
inactive: max response (CRL-7250) -10.1% | max response (HEK293) 4.89% | max response (HaCat [1]) 4.22% | max response (KB-3-1) -8.1% | max response (NIH3T3 [2]) -4.69% | Potency (MCC-13) | Potency (MCC-26) | Potency (MKL-1) | Potency (MKL-2) | Potency (UISO) | Potency (WaGa) | Potency (C33A) | Potency (CAOV3) | Potency (CASKI) | Potency (Es-2) | Potency (HeLa)

CCCCCCCCCCCCCC(=O)OC(C)C
inactive: Potency (W2) | max response (CRL-7250) -4.95% | max response (HEK293) -0.105% | max response (HaCat [1]) -4.71% | max response (KB-3-1) -19% | max response (NIH3T3 [2]) 2.35% | Potency (MCC-13) | Potency (MCC-26) | Potency (MKL-1) | Potency (MKL-2) | Potency (UISO) | Potency (WaGa) | Potency (C33A) | Potency (CAOV3) | Potency (CASKI) | Potency (Es-2) | Potency (HeLa)

COc1cc(C(=S)N2CCOCC2)ccc1O
inactive: Potency (W2) | max response (CRL-7250) -4.16% | max response (HEK293) -23.8% | max response (HaCat [1]) -11.5% | max response (KB-3-1) 12.3% | max response (NIH3T3 [2]) -6.82% | Potency (MCC-13) | Potency (MCC-26) | Potency (MKL-1) | Potency (MKL-2) | Potency (UISO) | Potency (WaGa) | Potency (C33A) | Potency (CAOV3) | Potency (CASKI) | Potency (Es-2) | Potency (HeLa)

O=C(O)CCC(=O)Nc1ccc(S(=O)(=O)Nc2nccs2)cc1
inactive: Potency (W2) | max response (CRL-7250) -7.17% | max response (HEK293) -13.9% | max response (HaCat [1]) -28.4% | max response (KB-3-1) 14.8% | max response (NIH3T3 [2]) -7.15% | Potency (MCC-13) | Potency (MCC-26) | Potency (MKL-1) | Potency (MKL-2) | Potency (UISO) | Potency (WaGa) | Potency (C33A) | Potency (CAOV3) | Potency (CASKI) | Potency (Es-2) | Potency (HeLa)

CCOc1ccc(NC(C)=O)cc1
inactive: Potency (W2) | max response (CRL-7250) -21.4% | max response (HEK293) -5.15% | max response (HaCat [1]) -1.35% | max response (KB-3-1) 8.88% | max response (NIH3T3 [2]) -7.54% | Potency (MCC-13) | Potency (MCC-26) | Potency (MKL-1) | Potency (MKL-2) | Potency (UISO) | Potency (WaGa) | Potency (C33A) | Potency (CAOV3) | Potency (CASKI) | Potency (Es-2) | Potency (HeLa)

O=C1C(=O)c2ccccc2C(O)=C1C1CCC(c2ccc(Cl)cc2)CC1 (centres undefined)
inactive: max response (CRL-7250) 1.68% | max response (HEK293) 0.597% | max response (HaCat [1]) -2.46% | max response (KB-3-1) -5.6% | max response (NIH3T3 [2]) 2.17% | Potency (MCC-13) | Potency (MCC-26) | Potency (MKL-1) | Potency (MKL-2) | Potency (UISO) | Potency (WaGa) | Potency (C33A) | Potency (CASKI) | Potency (Es-2) | Potency (HeLa)

CCOC(=O)c1ccc(N)cc1
inactive: Potency (W2) | max response (CRL-7250) -8.72% | max response (HEK293) -24% | max response (HaCat [1]) -25.3% | max response (KB-3-1) 1.36% | max response (NIH3T3 [2]) -0.465% | Potency (MCC-13) | Potency (MCC-26) | Potency (MKL-1) | Potency (MKL-2) | Potency (UISO) | Potency (WaGa) | Potency (C33A) | Potency (CAOV3) | Potency (CASKI) | Potency (Es-2) | Potency (HeLa)
